Results taken from the OligoGym collection.

molecular target: KRBA1; assay: pooled miR-30 sensor sort-seq; sequence = guide strand; conditions: shRNA
Note: reference of the scale not given here.

| Sequence | sensor-assay potency score (higher = more potent) |
| --- | --- |
| TTGTCTGCTGTCCAGTTCCTGG | -1.35 |
| TTTGTCGGCAGTTTTGATGGGG | 0.519 |
| TTCACTGTGTGATCTGTGGGGT | 0.493 |
| TCTGAGACCTAGAGTCTCCTGG | -0.0756 |
| TTCTTCACTGTGTGATCTGTGG | -0.539 |
| TTGGCTGCAACTCTGGGTCTTC | -0.346 |
| TTCTCCAGCTGAGAAACCGGGC | -0.802 |
| TCTTCCATGTCCAAGCTCCAGG | -1.05 |
| TAGAGGACAGCAGCTGCTGGGA | -1.32 |
| TCTCCAAACAAGAACTCTGGGA | -0.424 |
| TTGTCGGCAGTTTTGATGGGGA | -0.192 |
| ATTTGATTGAATCTGAGCCAAG | -1.53 |

molecular target: KRBA2; assay: as above; conditions: shRNA

| Sequence | sensor-assay potency score (higher = more potent) |
| --- | --- |
| TTTAGCTTCTTTAACTTCCTTT | 0.674 |
| TAACAAGACACTGACCACCTCA | 0.174 |
| TTGAGCTCATGAACAACCTGGT | 0.411 |
| TTGCTTTCTACTAACTTTGTTA | 0.0117 |
| TATAAGACAATAACTTCTTTGG | -0.185 |
| TGAACTTGAACTCACCATCGGC | 0.0582 |
| TGTGTCTCTGTAGCAATCCTTT | -1.24 |
| TTGCTGTTGTAACTTTTGCTTT | -1.09 |
| TAAGACAATAACTTCTTTGGTG | 0.507 |
| ATTGAGCTCATGAACAACCTGG | -0.217 |
